{
  "source": "PubChem BioAssay (NCATS)",
  "note": "Some of the results follow. Inconclusive results are not listed. Values without a mark were called inactive. Calls come from the whole dose curve; as a rule, active = well fitted inhibition curve with a large enough effect; inconclusive = small, poorly fitted or top-dose-only effect; inactive = flat fitted curve, though single readings scatter. % is set by controls: 0 for no effect and ±100 for the full control effect.",
  "data": [
    {"molecular_target": "Fructose-bisphosphate aldolase A (Oryctolagus cuniculus) (UniProt P00883)", "sequence (P00883 whole entry, looked up)": "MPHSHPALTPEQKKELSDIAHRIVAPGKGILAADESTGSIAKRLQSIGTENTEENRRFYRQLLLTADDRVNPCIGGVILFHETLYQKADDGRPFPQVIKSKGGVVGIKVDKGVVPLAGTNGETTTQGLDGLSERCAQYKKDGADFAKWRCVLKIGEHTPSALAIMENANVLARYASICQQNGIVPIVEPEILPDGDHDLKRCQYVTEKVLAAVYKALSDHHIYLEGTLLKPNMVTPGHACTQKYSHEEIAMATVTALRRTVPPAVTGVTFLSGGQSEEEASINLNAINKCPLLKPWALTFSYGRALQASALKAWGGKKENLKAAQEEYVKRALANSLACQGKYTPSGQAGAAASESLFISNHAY", "test": "qHTS Assay for Inhibitors of Fructose-1,6-bisphosphate Aldolase from Giardia Lamblia: Rabbit FBPA Selectivity (AID 2794); note: nearly all actives have a fitted effect of over 60% in size", "conditions": "Rabbit muscle FBPA enzyme inhibition, selectivity counter-screen; series mostly up to 57.5 µM; activity, negative = inhibition: at the top concentration", "description": "NIH Chemical Genomics Center [NCGC]\nNIH Molecular Libraries Probe Production centers Network [MLPCN]\nAssay Provider: Osnat Herzberg, University of Maryland\nThe objective of this project is to obtain compounds that inhibit Giardia lamblia growth. G. lamblia is a human pathogen which afflicts impoverished nations; it is the most common cause of outbreaks of diarrhea in the United States. During the course of our study of potential drug targets in Giardia, we have identified the Class II (Zn2+ functions in electrophilic catalysis) fructose-1,6-bisphosphate aldolase (FBPA) as an excellent candidate for drug targeting. FBPA is a key glycolytic pathway enzyme, essential for G. lamblia survival. The human FBPA belongs to the Class I aldolases, which have a different substrate binding site structure and a radically different catalytic mechanism (employing a lysine-Schiff base intermediate). Therefore, affinity-based or mechanism-based inhibitors of the Giardia FBPA are expected not to interfere with the catalytic function of the human FBPA.\nA glyceraldehyde-3-phosphate dehydrogenase/triose phosphate isomerase/NAD/arsenate coupled assay was adapted to the 1536-well HTP format for use in the primary screen. This was done by coupling it to a diaphorase/resazurin/resorufin reaction that can be monitored by fluorescence (excitation, 544 nm; emission, 590 nm). Compounds identified in this screen will be further evaluated by coupling the glycerol-3-phosphate/triose phosphate isomerase/NADH assay to a phenazine methosulfate/tetranitroblue tetrazolium color reaction. False positives due to the dehydrogenases and diaphorase inhibition will be eliminated, and selectivity assay will triage inhibitors of mammalian triose phosphate isomerase and the Class I FBPA. G. lamblia FBPA inhibitors identified by the in vitro analyses will be examined for growth inhibition of Giardia trophozoites, and for cytotoxicity in human cells.\nThis assay addresses whether hits in the primary screen are selective for […] FBPA, by using rabbit FBPA enzyme in the protocol.\nStep,Parameter,Value,Description\n1,Coupling enzyme reagent,2 uL,glyceraldehyde-3-phosphate\n2,Compound,23 nL,3.68 nM-57.5 uM final concentration\n3,Time,10 min,RT Incubation\n4,Substrate/detection Reagent,2 uL,Substrate + enzyme coupling system + AmpLite Red kit\n5,Time,20 min,RT Incubation\n6,Detector,525 nm/598 nm (Fluorescence),ViewLux Fluorescence Read (Read 1)\n1,Medium-binding black solid-bottom Kalypsys plates. FRD or Kalypsys dispenser.\n2,Compound Library (10 mM ,1:5 dilution). Pin-transferred for a [final] range of 3.68 nM-57.5 uM.\n4,FRD or Kalypsys dispenser, 2 uL of reaction mixture. Bottle kept at 4C and covered in foil to protect from light.\n6,ViewLux Protocol 1194; Excitation filter wheel A (525/20 Pol; BODIPY TMR FP), Emission filter wheel B (598/25 S; BODIPY TMR FP S).\nKeywords: Fructose-bisphosphate aldolase, FBPA , Giardia lamblia , Giardia, HTS, Inhibitors", "units": {"activity, negative = inhibition": "%"}, "values": [
      {"smiles": "O=C(N/N=C/c1ccccn1)c1cccnc1", "activity, negative = inhibition": -0.665},
      {"smiles": "O=C(NC(=S)Nc1ncccn1)c1ccccc1Br", "activity, negative = inhibition": 9.29},
      {"smiles": "Cn1c(=O)[nH]c(=O)c2c1[nH]c(=S)n2Cc1ccccc1", "activity, negative = inhibition": -10.2},
      {"smiles": "O=C(Nc1ccccc1Cl)O/N=C(/c1ccccc1)c1ccccn1", "activity, negative = inhibition": 2.64},
      {"smiles": "COC(=O)CC1=NN(c2nc(C)cc(C)n2)C(=O)C1", "activity, negative = inhibition": -3.84},
      {"smiles": "Cc1cnc(NC(=O)c2ccccn2)s1", "activity, negative = inhibition": -1.75},
      {"smiles": "CN1CCN(CCCCOc2ccccc2-c2ccccc2)CC1", "activity, negative = inhibition": 10.3},
      {"smiles": "COCCN(C(=S)Nc1ccccc1OC)C1CCN(C(C)C)CC1", "activity, negative = inhibition": 5.23},
      {"smiles": "O=C1CCCN1CCCNC(=S)Nc1ccc(F)c(Cl)c1", "activity, negative = inhibition": 9.97},
      {"smiles": "Oc1ccc2ccccc2c1N=Nc1nccs1", "activity, negative = inhibition": -13.3},
      {"smiles": "Oc1[nH]c2ccc(Br)cc2c1N=Nc1nn[nH]n1", "activity, negative = inhibition": -4.8},
      {"smiles": "C=C(C)CNC(=S)N/N=C/c1ccccc1OCC(=O)O", "activity, negative = inhibition": 17},
      {"smiles": "CC(C)(c1ccccc1)c1ccc(OCCN2CCCC2)cc1", "activity, negative = inhibition": -0.381},
      {"smiles": "Cc1nnc(SCC2=C(C(=O)O)N3C(=O)C(NC(=O)Cn4nc(C)c(Cl)c4C)C3SC2)s1", "note": "(stereo not given)", "activity, negative = inhibition": 3.51},
      {"smiles": "Cn1nnc(NC(=S)NC(=O)c2ccccc2)n1", "activity, negative = inhibition": 2.93},
      {"smiles": "CNC(=S)N/N=C/c1ccc(N2CCOCC2)s1", "activity, negative = inhibition": -4.67},
      {"smiles": "COc1ccc(C(=O)NC(=S)N2CCCCC2c2cccnc2)cc1OC", "note": "(stereo not given)", "activity, negative = inhibition": 5.33},
      {"smiles": "O=C(CN1CCN(Cc2ccccc2)CC1)Nc1ccc(F)c(F)c1", "activity, negative = inhibition": -1.24},
      {"smiles": "C=CCNC(=S)/N=c1/ccccn1Cc1ccccc1", "activity, negative = inhibition": 20.1},
      {"smiles": "O=[N+]([O-])c1cc([N+](=O)[O-])c2cccnc2c1O", "activity, negative = inhibition": -17.4},
      {"smiles": "Cc1cccc(C)c1OCCN1CCOCC1", "activity, negative = inhibition": -5.8},
      {"smiles": "CN(C)CCOc1ccc(Cl)cc1C(C)(C)C", "activity, negative = inhibition": -10.1},
      {"smiles": "C=CCc1cc(C)ccc1OCCCn1ccnc1", "activity, negative = inhibition": 12.7},
      {"smiles": "O=C(Nc1nnc(-c2ccco2)o1)c1ccc(S(=O)(=O)N2CCOCC2)cc1", "activity, negative = inhibition": 2.95},
      {"smiles": "Cc1nnc(N/N=C/c2ccccn2)[nH]c1=O", "activity, negative = inhibition": -5.96},
      {"smiles": "O=S(=O)(c1ccc(NC(=S)NN=C(C2CC2)C2CC2)cc1)N1CCOCC1", "activity, negative = inhibition": 13},
      {"smiles": "CC(=O)NC1CCN(CC(=O)Nc2nccs2)CC1", "activity, negative = inhibition": 6.87},
      {"smiles": "CC1CCCN(S(=O)(=O)c2ccc(C(=O)Nc3nnc(-c4ccncc4)o3)cc2)C1", "note": "(stereo not given)", "activity, negative = inhibition": 19.6},
      {"smiles": "Cc1cc(C)n(-c2ccc(Cl)c(C(=O)O)n2)n1", "activity, negative = inhibition": -10},
      {"smiles": "COc1ccc(CN2CCN(Cc3ccc(OC)c(OC)c3OC)CC2)cc1", "activity, negative = inhibition": -2.94},
      {"smiles": "O=C(O)Cn1c(Cc2ccccc2)nc2ccccc21", "activity, negative = inhibition": 3.92},
      {"smiles": "Cc1nc2ccc(NC(=S)N3CCC(C)CC3)cc2nc1C", "activity, negative = inhibition": -17.9},
      {"smiles": "O=C(CSc1cccc[n+]1[O-])c1ccc(-c2ccccc2)cc1", "activity, negative = inhibition": 3.7},
      {"smiles": "COc1ccc(Cl)cc1C(=O)NNC(=O)c1nc2nc(C)cc(C)n2n1", "activity, negative = inhibition": 9.24},
      {"smiles": "C/C(=N\\NC(N)=S)c1cccnc1", "activity, negative = inhibition": 6.15},
      {"smiles": "Cc1ccc(OCCCCc2c(C)n[nH]c2C)cc1", "activity, negative = inhibition": 5.07},
      {"smiles": "CCc1ccc2c(c1)C1(NN=C(c3ccccc3)S1)C(=O)N2", "note": "(stereo not given)", "activity, negative = inhibition": 1.08},
      {"smiles": "CSc1n[nH]c(=S)n1N", "activity, negative = inhibition": -2.76},
      {"smiles": "Cc1cc(C)nc(N/N=C/c2ccc([N+](=O)[O-])o2)n1", "activity, negative = inhibition": -8.84},
      {"smiles": "CCN(CC(=O)Nc1ccc(S(=O)(=O)N2CCCC2)cc1)CC(=O)Nc1cccc(OC)c1", "activity, negative = inhibition": 18}
    ]}
  ]
}
